The source made the active and inactive calls. The calls were made as follows: active = hit-call score of the fitted dose curve at least 0.9, where 1 is the maximum; inactive = score below 0.9.

Experiment [1] can be described thus: ATG_NFI_CIS: Attagene CIS-FACTORIAL HepG2 Assay for human Nuclear Factor I (NFI) (AID 2282989). Particulars: HepG2 cis-regulatory reporter, NFI response element transcription; actives raise or lower the signal. The procedure, abridged: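 HepG2 cells transiently transfected with cis-element-driven multiplexed reporter transcription units, dosed for 24 h. Reporter mRNA quantified by RT-PCR, fluorescent labelling, HpaI digestion and capillary electrophoresis; bidirectional fit versus DMSO baseline.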

In experiment [2] the target is Myc proto-oncogene protein (Homo sapiens) (UniProt P01106). Put plainly: ATG_Myc_CIS: Attagene CIS-FACTORIAL HepG2 Assay for human Myelocytomatosis (Myc) Proto-Oncogene Transcription Factor (AID 2282990). Particulars: HepG2, Attagene cis-reporter transcription factor activity; actives raise or lower the signal. The method, boiled down: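 Read-out: fluorescent reporter mRNA fragments resolved by capillary electrophoresis after RT-PCR. Human HepG2 liver cells carried transfected cis-element reporter units and were dosed for 24 h. Gain or loss of signal fitted relative to DMSO baseline.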

Experiment [3] in a line: ATG_NF_kB_CIS: Attagene CIS-FACTORIAL HepG2 Assay for human Nuclear Factor Kappa B (NF-kB) (AID 2282991). Particulars: HepG2 Attagene cis-factorial NF-kB reporter mRNA; actives raise or lower the signal. The method, boiled down:
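Endogenous transcription factor activity in HepG2 was captured via cis-regulated reporter constructs; after 24 h dosing, reporter mRNA was reverse-transcribed, amplified, fluorescently labelled and sized by capillary electrophoresis, with activity fitted bidirectionally relative to DMSO.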

Experiment [4] can be described thus: ATG_NRF2_ARE_CIS: Attagene CIS-FACTORIAL HepG2 Assay for human Nuclear Factor Erythroid 2 Related Factor 2 (NFR2) response to Antioxidant Response Elements (ARE) (AID 2282992).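 As to AC50: reporter mRNA level measured by RT-PCR and capillary electrophoresis fluorescence.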 Particulars: HepG2 Attagene ARE/NRF2 reporter, transcription factor activity; actives raise or lower the signal. The method, boiled down:
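Readout: reporter mRNA quantified by RT-PCR plus FAM-labelled primer extension, HpaI digestion and capillary electrophoresis, 24 h after dosing transfected HepG2 cells. Gain or loss of signal is fitted bidirectionally against DMSO baseline.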

The nature of experiment [5]: ATG_Oct_MLP_CIS: Attagene CIS-FACTORIAL HepG2 Assay for human Octamer-Binding Transcription Factor (Oct) (AID 2282993). Particulars: HepG2 Attagene cis-factorial Oct reporter, mRNA; actives raise or lower the signal. The procedure, abridged:
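HepG2 cells transiently transfected with cis-promoter-driven multiplexed reporter transcription units, dosed for 24 h. Reporter mRNA quantified by RT-PCR, fluorescent labelling, HpaI digestion and capillary electrophoresis; bidirectional fits versus DMSO baseline.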

For experiment [6], the target named is Cellular tumor antigen p53 (Homo sapiens) (UniProt P04637). The experiment in a line: ATG_p53_CIS: Attagene CIS-FACTORIAL HepG2 Assay for human p53 Transcription Factor (AID 2282994). Particulars: HepG2 p53 cis-element reporter, Attagene mRNA; actives raise or lower the signal. The procedure, abridged:
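Read-out: reporter mRNA by RT-PCR plus capillary electrophoresis with fluorescence detection. Human HepG2 liver cells carried transfected multi-reporter cis-element constructs, dosed 24 h. Gain or loss of signal fitted bidirectionally against DMSO control.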

Chain of Cellular tumor antigen p53 (Homo sapiens) (P04637 whole entry, looked up): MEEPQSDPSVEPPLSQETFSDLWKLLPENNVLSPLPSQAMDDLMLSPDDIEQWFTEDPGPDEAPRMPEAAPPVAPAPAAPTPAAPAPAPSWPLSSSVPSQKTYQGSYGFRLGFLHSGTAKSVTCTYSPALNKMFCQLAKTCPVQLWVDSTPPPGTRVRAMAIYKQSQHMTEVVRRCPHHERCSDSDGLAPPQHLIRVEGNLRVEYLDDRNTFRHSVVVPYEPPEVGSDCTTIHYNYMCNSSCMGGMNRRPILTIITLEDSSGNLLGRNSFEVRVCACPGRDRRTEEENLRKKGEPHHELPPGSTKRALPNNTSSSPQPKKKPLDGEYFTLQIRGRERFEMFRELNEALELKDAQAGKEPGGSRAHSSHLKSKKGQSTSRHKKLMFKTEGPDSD
Chain of Myc proto-oncogene protein (Homo sapiens) (P01106 whole entry, looked up, the tested form may be a part): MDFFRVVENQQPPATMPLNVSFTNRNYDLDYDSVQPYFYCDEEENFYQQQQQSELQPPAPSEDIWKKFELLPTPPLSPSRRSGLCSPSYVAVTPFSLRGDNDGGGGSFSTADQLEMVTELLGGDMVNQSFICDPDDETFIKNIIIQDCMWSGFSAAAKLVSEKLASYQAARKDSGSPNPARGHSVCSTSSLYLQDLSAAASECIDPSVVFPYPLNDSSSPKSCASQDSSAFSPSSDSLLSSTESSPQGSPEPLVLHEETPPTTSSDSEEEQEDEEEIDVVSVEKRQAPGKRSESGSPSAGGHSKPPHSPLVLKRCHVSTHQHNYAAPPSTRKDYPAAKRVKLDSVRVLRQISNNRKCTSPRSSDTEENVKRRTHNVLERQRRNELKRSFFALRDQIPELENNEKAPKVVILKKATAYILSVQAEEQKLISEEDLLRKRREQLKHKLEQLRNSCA

In the case of `CCOCC(=O)O`, the compound was called inactive in experiment [1], in experiment [2], in experiment [3], in experiment [4] and in experiment [5].
Broadly, the AC50 is the midpoint of the concentration-response curve, whichever way the signal moves. For `CC(C)c1ccc2cc(C(C)C)ccc2c1`, the compound was classed as inactive in experiment [1], in experiment [2], in experiment [3] and in experiment [5]. Also, in experiment [4], the AC50 is 100 µM (active).
Take `CC1(C)O[C@@H]2C[C@H]3[C@@H]4C[C@H](F)C5=CC(=O)CC[C@]5(C)[C@H]4[C@@H](O)C[C@]3(C)[C@]2(C(=O)CO)O1`: the outcome in experiment [1], in experiment [2], in experiment [3], in experiment [4] and in experiment [5] was inactive.
As to `c1ccc(CCCc2ccncc2)cc1`, the call in experiment [1], in experiment [2], in experiment [3], in experiment [5] and in experiment [6] was inactive. In addition, the AC50 in experiment [4] is 45.4 µM (active).
Regarding `CC(=O)Nc1nnc(S(N)(=O)=O)s1`, the call in experiment [1], in experiment [2], in experiment [3], in experiment [4], in experiment [5] and in experiment [6] was inactive.
Regarding `CC1=CC[C@H]2C[C@@H]1C2(C)C`, the result in experiment [1], in experiment [2], in experiment [3], in experiment [4] and in experiment [5] was inactive.
For `COC=O`, the call in experiment [1], in experiment [2], in experiment [3], in experiment [4] and in experiment [5] was inactive.
Regarding `CC1(C)S[C@@H]2[C@H](NC(=O)COc3ccccc3)C(=O)N2[C@H]1C(=O)O`, the outcome in experiment [1], in experiment [2], in experiment [3], in experiment [4], in experiment [5] and in experiment [6] was inactive.
Take `CC(=O)OC1C2(C)CCC(C2)C1(C)C` (stereo unspecified): the outcome in experiment [1], in experiment [2], in experiment [3], in experiment [4] and in experiment [5] was inactive.
For `CCCCCCCCCCc1ccccc1`, the compound was called inactive in experiment [1], in experiment [2], in experiment [3], in experiment [4] and in experiment [6]. The AC50 in experiment [5] is 53.6 µM (active).
Consider `ON(Cc1ccccc1)Cc1ccccc1`, for which the result in experiment [1], in experiment [2], in experiment [3], in experiment [4], in experiment [5] and in experiment [6] was inactive.
Take `CCCOCCOCCOCCO`: the result in experiment [1], in experiment [2], in experiment [3], in experiment [4], in experiment [5] and in experiment [6] was inactive.
As to `CCCCCCCCCCCCCCCC(=O)OCC`, the outcome in experiment [1], in experiment [2], in experiment [3], in experiment [4] and in experiment [5] was inactive.
In the case of `CC(C)c1ccc(C=O)cc1`, the outcome in experiment [1], in experiment [2], in experiment [3], in experiment [4], in experiment [5] and in experiment [6] was inactive.
In the case of `C=CC(C)(CCC=C(C)C)OC(=O)CC(C)C` (stereo unspecified), the compound was classed as inactive in experiment [1], in experiment [2] and in experiment [3]. In addition, the AC50 in experiment [4] was 100 µM (active).
On to `CCOC(=O)NNc1nncc2ccccc12`, for which the result in experiment [1], in experiment [2], in experiment [3], in experiment [4], in experiment [5] and in experiment [6] was inactive.
Take `CC(C)(C)c1n[nH]c(=O)n(N)c1=O`: the compound was called inactive in experiment [1], in experiment [2], in experiment [3], in experiment [4] and in experiment [5].
Turning to `CC(=O)OCc1ccco1`, the compound was called inactive in experiment [1], in experiment [2], in experiment [3] and in experiment [5]. Also, the AC50 in experiment [4] was 45.3 µM (active).
As for `OCCc1ccncc1`, the compound was called inactive in experiment [1], in experiment [2], in experiment [3], in experiment [4] and in experiment [5].
For `O=C(O)C(c1ccc(Cl)cc1)c1ccc(Cl)cc1`, the result in experiment [1], in experiment [2], in experiment [3], in experiment [4] and in experiment [5] was inactive.
`Cc1cc(C)c(C)c(O)c1`: the result in experiment [1], in experiment [2], in experiment [3], in experiment [4] and in experiment [5] was inactive.
With `CO[Si](CCC1CCC2OC2C1)(OC)OC` (stereo unspecified), the compound was classed as inactive in experiment [1], in experiment [2], in experiment [3], in experiment [4], in experiment [5] and in experiment [6].
With `Cc1cc(=O)n(-c2ccccc2)n1C`, the result in experiment [1], in experiment [2], in experiment [3], in experiment [4], in experiment [5] and in experiment [6] was inactive.
For the compound `Cn1c([N+](=O)[O-])cnc1COC(N)=O`, the result in experiment [1], in experiment [2], in experiment [3], in experiment [4], in experiment [5] and in experiment [6] was inactive.
Take `CCCNC(=O)NS(=O)(=O)c1ccc(Cl)cc1`: the outcome in experiment [1], in experiment [2], in experiment [3], in experiment [4] and in experiment [5] was inactive.
For `O=C(C(Cl)Cl)N1CCOC12CCCCC2`, the compound was classed as inactive in experiment [1], in experiment [3], in experiment [5] and in experiment [6]. The AC50 in experiment [2] is 8.87 µM (active); in experiment [4], 7.52 µM (active).
Consider `c1cc(N(CC2CO2)CC2CO2)ccc1OCC1CO1` (stereo unspecified), for which the AC50 in experiment [1] is 27 µM (active); in experiment [2] it was 163 µM (active); in experiment [3] it was 48.4 µM (active); in experiment [4] it was 25.4 µM (active); in experiment [5], 20.3 µM (active).
As to `CCCCCCOc1cc(C)c(O)c(C)c1C`, the call in experiment [1], in experiment [2], in experiment [5] and in experiment [6] was inactive. Also, the AC50 in experiment [3] was 16.5 µM (active); in experiment [4] it was 7.78 µM (active).
Regarding `CC[C@H]1OC(=O)[C@H](C)[C@@H](O[C@H]2C[C@@](C)(OC)[C@@H](O)[C@H](C)O2)[C@H](C)[C@@H](O[C@@H]2O[C@H](C)C[C@H](N(C)C)[C@H]2O)[C@](C)(O)C[C@@H](C)C(=NOCOCCOC)[C@H](C)[C@@H](O)[C@]1(C)O`, the compound was classed as inactive in experiment [1], in experiment [2], in experiment [3], in experiment [4] and in experiment [5].
Take `O=C1CCC(=O)N1Cl`: the outcome in experiment [1], in experiment [2], in experiment [3], in experiment [4] and in experiment [5] was inactive.
With `CCN(Cc1cccc(S(=O)(=O)O)c1)c1ccc(C(=C2C=CC(=[N+](CC)Cc3cccc(S(=O)(=O)[O-])c3)C=C2)c2ccccc2)cc1`, the call in experiment [1], in experiment [2], in experiment [3], in experiment [5] and in experiment [6] was inactive. In experiment [4], the concentration at half-maximal activity (AC50) is 112 µM (active).
Consider `COc1ccc(NC(C)=O)cc1N`, for which the compound was called inactive in experiment [1], in experiment [2], in experiment [3], in experiment [4] and in experiment [5].
With `Nc1ccc(Oc2ccc(N)c(N)c2)cc1`, the compound was classed as inactive in experiment [1], in experiment [2], in experiment [3] and in experiment [5]. Besides, the AC50 in experiment [4] was 30.6 µM (active).
With `O=C(Oc1ccccc1)c1ccc2ccccc2c1O`, the call in experiment [1], in experiment [2] and in experiment [6] was inactive. In addition, the AC50 in experiment [3] is 100 µM (active); in experiment [4], 18.3 µM (active); in experiment [5], 49 µM (active).
For `OCCCS`, the compound was classed as inactive in experiment [1], in experiment [2], in experiment [3], in experiment [4], in experiment [5] and in experiment [6].
In the case of `SCCc1cnccn1`, the outcome in experiment [1], in experiment [2], in experiment [4] and in experiment [5] was inactive. The results for the AC50 in experiment [3] and in experiment [6] were 47.7 µM (active) and 46.4 µM (active), respectively.

The record behind these values is PubChem BioAssay (EPA / NIEHS).
